Laboratory results reported in PubChem BioAssay.

The molecules below were run against Calmodulin-1 (Homo sapiens) (UniProt P0DP23) (assay: small molecules binding Ca-loaded calmodulin-1 – biochemical, small-molecule microarray, Cy5-labelled CALM1, plus calcium, artefact control for SMM control-protein annotation, profiling panel (AID 1112;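 further: score merges spot fluorescence with signal to noise from triplicate slides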)). Conditions: Cy5-CALM1 binding fluorescence, higher = more signal.

Structure (SMILES)	composite z-score
CC(C)c1ccc(NN2C(C(O)c3ccc(F)cc3)C=CC3C(=O)N(c4ccccc4)C(=O)C32)cc1 (stereo not given)	-0.0298
O=C1[C@H]2C=C(I)[C@H](C[C@@H]2OCCOCCO)[C@@]12CO2	-0.876
COC(=O)[C@@]1(Cc2ccc(F)cc2)[C@H]2c3cc(C(=O)N4CCCC4)n(CCc4c[nH]c5ccccc45)c3C[C@H]2CN1C(=O)c1ccccc1	1.31
O=C1OCCC/C=C\[C@H]2OC34C=CCN(c5ccc6ccccc6c5)C(=O)[C@H]3N(CCO)C(=O)[C@@H]4C12 (stereo not given in full)	0.903
Cc1ccc(S[C@]2(C(=O)O)CC(=O)N(C3CCCCC3)[C@@H]2c2ccc(CO)cc2I)cc1	0.63
CCCCC(CC)C(O)C1C=CC2C(=O)N(C)C(=O)C2N1Nc1ccccc1 (stereo not given)	0.583
N#Cc1ccc(NN2C(C(O)c3ccc(Br)cc3)C=CC3C(=O)N(c4ccccc4)C(=O)C32)cc1 (stereo not given)	0.141
Oc1ccc2cc[n+](Cc3cc4c(cc3Br)OCO4)cc2c1	0.446
Cc1cc(C)c(C(O)C2C=CC3C(=O)N(c4ccccc4)C(=O)C3N2Nc2ccccc2F)c(C)c1 (stereo not given)	-0.0086
COCCOC(=O)N1C(=O)[C@@]2(c3cc(C#CC4=CCCCC4)ccc31)[C@H](C(=O)Nc1nc3ccccc3s1)[C@H]1C(=O)O[C@H](c3ccccc3)[C@H](c3ccccc3)N1[C@@H]2c1ccc(O)cc1	0.641
COc1ccc([Si](C)(C)[C@H]2[C@H](CC(=O)N(CCO)Cc3ccccc3)O[C@@]3(C(=O)N(C)c4c(Br)cc(C)cc43)[C@@H]2C)cc1	0.973
O=C(c1ccccc1)N1C(=O)[C@]2(Cc3ccccc31)N=C(c1ccc(OCCCO)cc1)O[C@@H]2c1ccccc1	-0.165
COc1ccc(CCNC(=O)[C@@]2(c3ccc([N+](=O)[O-])cc3)CC(=O)N(C3CCCCC3)[C@@H]2c2ccc(CO)cc2)cc1	0.323
O=C(NCCN1CCOCC1)[C@@H]1c2ccccc2C(=O)N(Cc2ccccc2Cl)[C@H]1c1ccc(CO)cc1	-0.725
CS(=O)(=O)CCOC(=O)C1=CC(c2ccc(CO)cc2)=CC(C2CC2)N(Cc2sc3ccccc3c2Cl)C=C1C(=O)OCCS(C)(=O)=O (stereo not given)	0.0677
CC1=C2[C@@H](CCc3ccccc3)OB(O)C[C@@H]2[C@@H]2C(=O)N(C)C(=O)[C@@H]2C1	-0.338
CN1C2C=C(CCCO)C(C3C(=O)N(C(N)=O)C(=O)C32)C1C1CC1 (stereo not given)	-0.458
NCCCCCCNC(=O)[C@@H]1C[C@@H]2C(=O)N[C@@H](CCCCN)C(=O)N2[C@@H]1c1ccc(O)cc1	0.0301
CC1CC/C=C\[C@H]2OC34C=CCN(C(C)(C)C)C(=O)[C@H]3N(CCCCCO)C(=O)[C@@H]4C2C(=O)O1 (stereo not given in full)	-0.517
Cc1ccc(F)cc1S(=O)(=O)N[C@@H]1CCN(Cc2ccc(Br)cc2)C1	-0.806
COC(=O)[C@@]1(Cc2ccc(OC)cc2)[C@H]2c3cc(C(=O)N4CCCC4)n(CCO)c3C[C@H]2CN1C(=O)c1ccccc1	0.173
CCOC(=O)C[C@H]1[C@H](OC(=O)c2ccccc2-c2ccccc2)[C@@H](NC(=O)c2ccc3ccccc3c2)c2cc(OCCCO)ccc2N1C(=O)c1ccccc1	-0.332
CCCC1(C(=O)OC)C=C2C(=C(C)C(=O)C2C)CN1 (stereo not given)	0.881
O=C1C2C=CC(C(O)C3CC=CCC3)N(Nc3ccccc3)C2C(=O)N1c1ccccc1 (stereo not given)	-0.0425
CC(C)N1C(=O)C[C@@](C(=O)NC2CC2)(c2ccc([N+](=O)[O-])cc2)[C@H]1c1ccc(CO)cc1	-0.606
C=C(C(=O)CC[C@H](OC(=O)c1ccccc1-c1ccccc1C(=O)O)c1cccc(OCCO)c1)C(C)C	-0.409
COC(=O)c1c(CC[C@@H](CO)NC(=O)N[C@@H](C)Cn2cc(-c3ccccn3)nn2)oc(C(C)=O)c1C(=O)OC	-1.06
COCC(=C=CC[C@H](O)c1ccc(CO)o1)CCO	-0.249
COCC(=C=CC[C@H](O)c1ccc(OCCO)cc1)CCO	-0.618
COc1cc(NN2C(C(O)c3ccco3)C=CC3C(=O)N(C)C(=O)C32)cc(OC)c1OC (stereo not given)	-0.0913
